Only some compounds are listed: those with a hit (about 8.1% of all), similar ones and a draw of the others.
VP16 counter: Gal4-VP16 reporter inhibition counter-screen | 310,000 tested, 3.5% active | Potency, µM (highest dose often 53.6 µM), for the others: at the highest dose activity, negative = inhibition, most hits filed as inhibitors | Drosophila S2 Gal4-VP16 UAS-luciferase, luminescence, 20 h | AID 2546;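 further: Gal4-VP16 expression switched on by copper sulfate through the metallothionein promoter; on the % scale 0 is the no-effect control and ±100 the full control effect; nearly all actives have a fitted effect of over 50% in size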
Sfp inh: blocks B. subtilis Sfp PPTase activity; Q9F4F7; Biochemical Sfp PPTase activity, qHTS; Potency, µM, without a hit: largest response in the series, negative = inhibition, hits mostly inhibitors; 310,000 tested, 3.5% active; AID 1490;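 further: the enzyme is Sfp with the accession as filed and its product quenches rhodamine fluorescence; 0% = enzyme reaction without inhibitor and -100% = no enzyme wells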
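Fluorescence-quenching assay: 15 nM Sfp-PPTase preincubated 15 min at room temperature with compound, then 5 uM rhodamine-CoA and 12.5 uM BHQ-2-labelled YbbR peptide added. Fluorescence (ex 525/em 598 nm) read at start and after 30 min; difference gives rate.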
RORgamma inh: blocks mouse ROR gamma transcriptional activity. P51450. Drosophila S2 Gal4-RORgamma UAS-luciferase reporter, 20 h. Potency, µM (doses to about 53.6 µM), for inactives: at the top dose activity change, negative = inhibition, hits mostly inhibitors. 310,000 tested, 5.4% active. AID 2551; further: on the % scale 0 is the no-effect control and ±100 the full control effect; nearly all actives have a fitted effect of over 60% in size
Target sequence (P51450 whole entry, looked up, the tested form may be a part): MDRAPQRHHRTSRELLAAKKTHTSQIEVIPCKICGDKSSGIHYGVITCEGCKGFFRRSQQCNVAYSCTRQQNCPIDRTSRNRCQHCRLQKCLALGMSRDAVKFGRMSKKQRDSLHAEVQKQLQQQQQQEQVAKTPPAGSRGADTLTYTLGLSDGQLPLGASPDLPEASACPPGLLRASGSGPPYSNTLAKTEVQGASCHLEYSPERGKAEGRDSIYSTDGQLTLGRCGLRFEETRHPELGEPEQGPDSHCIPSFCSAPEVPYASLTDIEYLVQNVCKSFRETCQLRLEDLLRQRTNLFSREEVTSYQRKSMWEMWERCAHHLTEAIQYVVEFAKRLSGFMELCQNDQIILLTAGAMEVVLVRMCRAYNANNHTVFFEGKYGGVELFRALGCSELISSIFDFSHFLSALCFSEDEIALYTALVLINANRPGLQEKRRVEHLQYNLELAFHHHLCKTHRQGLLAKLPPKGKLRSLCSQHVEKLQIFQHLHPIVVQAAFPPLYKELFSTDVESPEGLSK
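Schneider cells (Drosophila), stable Gal4 DBD–ROR gamma + UAS-luc; 1 hr cmpd preincubation; Cu2+ induction 700 uM final; 20 hr ambient; luminescence.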
ClpP mod: qHTS Assay for Activators of ClpP | ATP-dependent Clp protease proteolytic subunit (Bacillus subtilis (strain 168)), P80244 | purified B. subtilis ClpP, FRET peptide cleavage, 20 min | Potency, µM (titrated, usually from 57.5 µM), inactives show at the highest dose activity change, negative = active | 340,000 tested, 1.9% active; active means well fitted falling curve with a large enough effect; inconclusive means small, poorly fitted or top-dose-only effect; inactive means no such curve, though single readings can be large or run the other way; further: the source files actives as falling curves though it sought activators and does not explain the sign; nearly all actives have a fitted effect of over 65% in size
Target sequence (P80244 whole entry, looked up): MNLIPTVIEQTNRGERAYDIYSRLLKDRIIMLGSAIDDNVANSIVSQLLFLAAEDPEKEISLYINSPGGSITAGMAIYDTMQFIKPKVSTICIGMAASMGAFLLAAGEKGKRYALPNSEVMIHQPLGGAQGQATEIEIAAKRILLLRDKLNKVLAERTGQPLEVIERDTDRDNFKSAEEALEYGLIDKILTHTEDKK
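Purified B. subtilis ClpP, 10 microg/mL final in Tris/HCl pH8 with KCl, BSA, glycerol and Tween-20, cleaved an Abz/nitrotyrosine-quenched decapeptide. Fluorescence (ex 320, em 430) was read at 0 and 20 min at room temperature. Delta was normalized to 5.8 microM ADEP and DMSO/no-enzyme controls.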
PINK1 expr mod: modulators of PINK1 expression; AID 624263; Potency, µM (doses to about 76.6 µM), inactives show top-dose activation (PINK1 increase), most hits filed as activators; 410,000 tested, 0.2% active; PINK1 immunofluorescence, high-content cytometry, 24 h; active means well fitted activation curve with a large enough effect; inconclusive means small, poorly fitted or top-dose-only effect; cell line not stated here; further: % of control where 0% means no effect; nearly all actives have a fitted effect of over 65% in size
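Measures PINK1 amount and localization on or inside mitochondria by immunofluorescence. Stable cells get compounds at 5 concentrations for 24 hours before fixation and staining; CCCP controls included.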
Epigenetic reg: regulators of epigenetic silencing causing reporter derepression in mouse cells | murine LDR cells, GFP reporter derepression, 30 h | Potency, µM (doses to about 53.9 µM), for inactives: top-dose GFP activation, usual class: activators | 280,000 tested, 0.2% active; further: % of control where 0% means no effect; nearly all actives have a fitted effect of over 60% in size
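Murine LDR cells carrying a silenced, genomically integrated CMV-driven GFP reporter were exposed to compound for 30 hours at 37 C. After PBS washes, GFP-positive cells (20–120 um objects) were counted by laser-scanning microplate cytometry.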
* = called active by the depositor; ? = inconclusive; · = no result given; ! = not active in a repeat; [ ] = remark or other dose. Unless noted, the call rests on the fitted dose curve; in most records, active means well fitted curve in the direction sought with a large enough effect; inconclusive means small, poorly fitted or top-dose-only effect, or another doubt; inactive means no such curve, though single readings can be large; an effect the other way counts as inactive or inconclusive. Potency means the concentration at half of the fitted maximal effect.

SMILES | VP16 counter | Sfp inh | RORgamma inh | ClpP mod | PINK1 expr mod | Epigenetic reg
CCOC(=O)c1ccccc1NC(=O)c1ccccc1NS(C)(=O)=O | -2% | -16% | -25% | 35µM* | 0% | 1%
CCOC(=O)c1ccc(NC(=S)NC(=O)C2CCCC2)cc1 | 7.1µM* | -18% | 7.1µM* | 2% | 2% | ·
CNC(=S)NCCc1c[nH]c2ccc(OC)cc12 | -3%[10 µM] | 7% | -4% | -2% | -1% | 0%
COC(=O)CSCc1nc2ccccc2[nH]c1=O | -1% | -29% | -24% | ? | 1% | 25µM*
Cc1ccc(C(=O)O)cc1Nc1ncnc2sc3c(c12)CCC3 | 1% | 14% | -33% | -4% | -1% | 1%
O=c1[nH]cc(N=Cc2cc([N+](=O)[O-])ccc2O)c(=O)[nH]1 | -1% | -3% | -23% | · | · | ·
COc1ccccc1CN1CC(C(=O)NC2(c3ccccc3)CC2)CCC1=O (stereo not drawn) | 3% | 12% | 7% | 32µM* | -1% | ·
COc1cc(-c2cccc(Cl)c2)cc2c1OCCN(C(=O)CCn1ccc(C)n1)C2 | · | · | · | · | 0% | ·
CCc1ccc(Nc2nc(N)nc(CSc3nc4ccccc4s3)n2)cc1 | ? | 20% | 13µM* | -5% | 10% | 0%
CCOc1ccccc1NC(=O)CN1C(=O)COc2ccc(S(=O)(=O)Nc3ccccc3)cc21 | · | · | · | 1% | 1% | 3%
COc1ccc(-n2c(CNC(=O)c3cccc(OC)c3OC)nnc2SC)cc1 | · | · | · | · | 3% | ·
CC(C)N(C(=O)c1ccc2nc(-c3ccccc3)c(-c3ccccc3)nc2c1)C(C)C | ? | ? | 13% | 28µM* | 14% | -2%
Cc1ccc(C(=O)Nc2ccc3c(c2)OCCO3)cc1 | 10µM* | 13% | 10µM* | -2% | 2% | ·
COc1ccc(CN2C(=O)c3cccnc3C2Nc2ccc(OC)c(Cl)c2)cc1 (stereo not drawn) | 1% | 3% | 24% | 0% | -3%[38.3 µM] | -1%
CCN(CC)CCN1C(=O)/C(=C\c2ccc(Cl)c([N+](=O)[O-])c2)SC1=Nc1ccc(OC)cc1 | ? | 45µM* | ? | · | -4% | ·
COc1ccc(NC(=S)NCc2ccccc2)c(OC)c1 | ? | 25% | 16µM* | · | 1% | ·
CN1/C(=C\C(=O)C[n+]2ccc(C(=O)c3ccccc3)cc2)C(C)(C)c2ccccc21 | -6% | 0% | ? | 0% | 9% | 0%
NC1=NC(=O)/C(=C\c2ccc(-c3ccc(Cl)cc3)o2)S1 | -11% | 9% | -29% | -3% | -1% | ·
CC12CC3CC(C)(C1)CC(C(=O)NC1=NCCS1)(C3)C2 | 7.9µM* | 17% | 2.8µM* | 1% | 7% | -1%
COc1ccc(C(CCNCc2ccc(F)cc2)c2ccc(F)cc2)cc1 (stereo not drawn) | ? | 56µM* | ? | -3% | -2% | 0%
O=C(NCCc1ccccc1)C1CCN(Cc2cccc3ccccc23)CC1 | · | 3% | · | 16µM* | -1% | ·
CCOC(=O)CCc1c(C)nc2c(-c3ccccc3)c(C)[nH]n2c1=O | · | · | · | -28% | 2% | 2%
O=C(COc1ccccc1)Nc1cccc(-c2nc3ccccc3[nH]2)c1 | -10% | 7% | 6% | 32µM* | 0% | -1%
CS(=O)(=O)c1ncc(N(Cc2ccco2)Cc2cccs2)c(C(=O)Nc2ccccc2F)n1 | · | · | · | -3% | -1% | 1%
O=C1c2ccccc2C2=Nc3ccccc3SC(c3cccc(F)c3)C12 (stereo not drawn) | -10% | 10% | 37% | 1% | 40µM* | 1%
SMILES | VP16 counter | Sfp inh | RORgamma inh | ClpP mod | PINK1 expr mod | Epigenetic reg
CC/C(=N\NC(=S)Nc1ccc(OC)cc1)c1ccc(OC(F)F)cc1 | ? | 1% | 13µM* | 0% | 2% | 4%
CCN(CC)CCNc1ccnc2cc(Cl)ccc12 | -5%[0.365 µM] | -3% | -10% | 32µM* | -4%[38.3 µM] | -1%
CCOc1ccc(-c2ccc3nnc(SCC(=O)NCC4CCCO4)n3n2)cc1 (stereo not drawn) | · | · | · | 32µM* | 1% | ·
CCOc1ccc(NC(=O)c2oc3ccccc3c2NC(=O)Cc2cccc(C)c2)cc1 | · | · | · | -1% | 0% | -2%
COc1ccc(N2CCN(C(=O)c3cc4c(=O)oc5ccc(C)cc5c4s3)CC2)cc1 | · | · | · | -2% | 6% | -1%
COC(=O)c1ccc(C(=O)OC)c(NC(=O)CCC(=O)O)c1 | -8% | 6% | 14% | 28µM* | 2%[38.3 µM] | 1%
Cc1sc(N/N=C/c2cc([N+](=O)[O-])ccc2O)nc1-c1ccccc1 | 0.71µM* | -4% | 0.28µM* | 1% | 4% | 2%
CC(C)CC(=O)NC(=S)Nc1nc(-c2cccc3ccccc23)cs1 | 13µM* | -13% | 3.2µM* | -4% | 0% | -1%
CN(C)c1nc(-c2ccccc2)cc(C(F)(F)F)c1C#N | 3% | -13% | -3% | 32µM* | 1% | 0%
CCOC(=O)C(=O)/C(C#N)=C/Nc1ccccc1 | 1% | 19% | 22% | 1% | 0% | 3%
COc1ccc(N2C(=O)CC(Sc3nc(C)cc(C)n3)C2=O)cc1OC (stereo not drawn) | ? | 14% | -3%[1.91 µM] | -1% | -1% | ·
COc1cc(OC)c(NC(=O)NCc2ccc3c(c2)CCN3C(=O)c2ccccc2)cc1Cl | · | · | · | 2% | -1% | 3%
O=C1N(Cc2cccc(Cl)c2)C[C@@H]2C[C@@H](c3ccccn3)N3CCC[C@@]123 | 22% | 50µM* | -1% | 0% | 2% | 3%
C=CCOc1ccc2cccc(/C=N/NC(=O)c3cc4cc([N+](=O)[O-])ccc4s3)c2c1 | -3% | 4% | 28% | 1% | 20µM* | ?
Cc1ccc(CN2[C@H](C)[C@H](c3ccccc3)OCCS2(=O)=O)cc1 | · | · | · | -2% | · | ·
CCOC(=O)c1ccc(CSC(=N)N)o1 | -4% | 13% | 1% | 0% | 6% | ?
Cc1nc(SCC(=O)NC(=O)NCc2ccco2)nc(C)c1C | -3% | ? | -3% | 1% | 0% | 1%
COc1ccc(OC)c(CNC(=O)c2ccc3c(c2)c(C)c(C)n3Cc2ccc(Cl)cc2)c1 | · | · | · | 32µM* | 5% | 5%
CCOC(=O)c1ccc(NC(=O)CC2C(=O)N(c3cccc(OC)c3)C(=O)N2Cc2ccc(OC)cc2)cc1 (stereo not drawn) | · | · | · | -1% | 2% | 3%
CSc1nnc(CCNC(=O)c2ccc(-c3cccc(F)c3)cc2)n1-c1ccc(F)cc1 | · | · | · | · | 0% | ·
COc1ccc(N/C=C\C(=O)c2ccc(C)cc2)cc1OC | -5% | 21% | 38% | · | 9% | 11%
FC(F)(F)c1nc(-c2cccs2)ncc1-c1nnnn1-c1ccc(Cl)cc1 | -6% | -3% | -21% | 35µM* | 16% | 3%
COc1ccccc1CCC(=O)N1CCOc2c(cc(-c3cnc4ccccc4c3)cc2OC)C1 | · | · | · | · | 1% | ·
CCOC(=O)/C=C1\NC(C)(C)Cc2cc(OC)c(OC)cc21 | 1% | 2% | -1% | -9% | 2% | -1%
C=CCn1c(COc2ccccc2)nnc1SCC(=O)N/N=C/c1ccc(C)cc1 | 0% | -11% | 0% | -1% | -2% | -4%

Screening data (PubChem BioAssay)
